What was measured:
Assay in all cases: log2 ratio of Biotin-Ahx-Ub-VS probe labelling (fragment/DMSO); higher = less target engagement (more negative = stronger competition), active = hit call of the paper (q ≤ 0.05, log2 ratio ≤ -1)
Settings in all cases: compound concentration: 200 uM; treatment time: 3 h
OTUD6B = target: T1, OTUD6B (UniProt Q8N6M0)
T1 sequence (whole entry): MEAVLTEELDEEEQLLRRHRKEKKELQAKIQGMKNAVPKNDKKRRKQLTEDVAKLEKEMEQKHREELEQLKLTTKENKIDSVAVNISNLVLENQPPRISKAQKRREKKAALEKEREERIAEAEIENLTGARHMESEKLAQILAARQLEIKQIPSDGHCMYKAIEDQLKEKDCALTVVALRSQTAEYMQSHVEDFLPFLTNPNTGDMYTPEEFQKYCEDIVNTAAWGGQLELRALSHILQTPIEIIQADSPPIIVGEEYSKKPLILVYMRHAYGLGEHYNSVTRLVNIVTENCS
Method in brief: (§1)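 HEK293T lysate (495 µg per sample, in Tris/CHAPS/IGEPAL buffer with protease inhibitors) was exposed in triplicate for 3 h to fragment at 200 µM or to vehicle, then to Biotin-Ahx-Ub-VS at 0.5 µM final for 1 h. Labelled DUBs were enriched on NeutrAvidin, digested with LysC and trypsin, and analysed by diaPASEF LC-MS/MS. Spectronaut label-free quantities were normalised to the global median, and values are average log2 ratios of fragment over vehicle from an unpaired t-test. Only proteins with ≥2 unique peptides were used.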

OTUD7B = target: T2, OTUD7B (UniProt Q6GQQ9)
T2 sequence (whole entry): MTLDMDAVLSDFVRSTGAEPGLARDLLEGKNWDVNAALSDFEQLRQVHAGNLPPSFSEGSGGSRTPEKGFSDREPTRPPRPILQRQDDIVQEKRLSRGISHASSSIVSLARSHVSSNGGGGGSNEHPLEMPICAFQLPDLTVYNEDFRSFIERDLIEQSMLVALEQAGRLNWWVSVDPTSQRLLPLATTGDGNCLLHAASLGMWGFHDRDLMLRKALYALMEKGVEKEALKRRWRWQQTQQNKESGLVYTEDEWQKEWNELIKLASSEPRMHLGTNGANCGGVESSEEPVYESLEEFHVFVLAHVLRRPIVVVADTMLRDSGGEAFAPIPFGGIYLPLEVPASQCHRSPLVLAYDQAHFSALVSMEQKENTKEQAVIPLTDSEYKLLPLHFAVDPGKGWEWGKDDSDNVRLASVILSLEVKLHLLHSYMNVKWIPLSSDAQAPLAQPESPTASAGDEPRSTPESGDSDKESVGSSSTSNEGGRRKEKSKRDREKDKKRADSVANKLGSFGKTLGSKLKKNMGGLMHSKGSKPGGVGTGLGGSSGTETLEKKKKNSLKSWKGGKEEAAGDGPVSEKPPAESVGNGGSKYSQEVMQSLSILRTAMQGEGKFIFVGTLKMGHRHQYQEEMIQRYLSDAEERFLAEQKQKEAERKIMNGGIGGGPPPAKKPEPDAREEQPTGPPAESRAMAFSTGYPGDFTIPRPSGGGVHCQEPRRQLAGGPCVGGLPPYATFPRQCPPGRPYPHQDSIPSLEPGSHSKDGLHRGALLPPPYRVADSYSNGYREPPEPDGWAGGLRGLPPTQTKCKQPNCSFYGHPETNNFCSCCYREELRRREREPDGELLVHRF
Method in brief: as §1

PRPF8 = PRPF8 (UniProt Q6P2Q9)
Method in brief: as §1

PSMD7 = target: T3, PSMD7 (UniProt P51665)
T3 sequence (whole entry): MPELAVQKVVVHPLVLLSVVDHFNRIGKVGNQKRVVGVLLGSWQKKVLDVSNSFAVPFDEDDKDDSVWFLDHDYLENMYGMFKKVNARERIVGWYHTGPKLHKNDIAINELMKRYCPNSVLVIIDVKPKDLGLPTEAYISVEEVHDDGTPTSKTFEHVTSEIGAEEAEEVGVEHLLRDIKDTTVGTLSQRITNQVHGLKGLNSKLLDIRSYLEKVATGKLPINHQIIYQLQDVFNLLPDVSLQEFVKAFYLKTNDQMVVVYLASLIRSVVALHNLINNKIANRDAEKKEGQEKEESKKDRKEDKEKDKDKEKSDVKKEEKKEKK
Method in brief: as §1

UCHL1 = UCHL1 (UniProt P09936)
Method in brief: as §1

UCHL3 = target: T4, UCHL3 (UniProt P15374)
T4 sequence (whole entry): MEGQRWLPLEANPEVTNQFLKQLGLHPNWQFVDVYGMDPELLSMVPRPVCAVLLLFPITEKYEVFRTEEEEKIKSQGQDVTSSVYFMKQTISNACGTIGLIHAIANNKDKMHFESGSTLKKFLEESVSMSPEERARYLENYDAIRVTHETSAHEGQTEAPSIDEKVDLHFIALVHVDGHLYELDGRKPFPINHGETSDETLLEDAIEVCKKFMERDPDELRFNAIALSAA
Method in brief: as §1

UCHL5 = target: T5, UCHL5 (UniProt Q9Y5K5)
T5 sequence (whole entry): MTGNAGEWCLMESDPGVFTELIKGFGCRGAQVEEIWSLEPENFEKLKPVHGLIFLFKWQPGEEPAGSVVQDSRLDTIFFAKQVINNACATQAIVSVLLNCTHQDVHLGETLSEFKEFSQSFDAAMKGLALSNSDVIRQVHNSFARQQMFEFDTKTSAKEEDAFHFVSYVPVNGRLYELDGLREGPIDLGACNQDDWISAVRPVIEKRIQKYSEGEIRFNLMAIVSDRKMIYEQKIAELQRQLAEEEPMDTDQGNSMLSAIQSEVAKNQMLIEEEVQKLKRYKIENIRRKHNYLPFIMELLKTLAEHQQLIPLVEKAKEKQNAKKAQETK
Method in brief: as §1

USP10 = USP10 (UniProt Q14694)
Method in brief: as §1

USP15 = target: T6, USP15 (UniProt Q9Y4E8)
T6 sequence (whole entry): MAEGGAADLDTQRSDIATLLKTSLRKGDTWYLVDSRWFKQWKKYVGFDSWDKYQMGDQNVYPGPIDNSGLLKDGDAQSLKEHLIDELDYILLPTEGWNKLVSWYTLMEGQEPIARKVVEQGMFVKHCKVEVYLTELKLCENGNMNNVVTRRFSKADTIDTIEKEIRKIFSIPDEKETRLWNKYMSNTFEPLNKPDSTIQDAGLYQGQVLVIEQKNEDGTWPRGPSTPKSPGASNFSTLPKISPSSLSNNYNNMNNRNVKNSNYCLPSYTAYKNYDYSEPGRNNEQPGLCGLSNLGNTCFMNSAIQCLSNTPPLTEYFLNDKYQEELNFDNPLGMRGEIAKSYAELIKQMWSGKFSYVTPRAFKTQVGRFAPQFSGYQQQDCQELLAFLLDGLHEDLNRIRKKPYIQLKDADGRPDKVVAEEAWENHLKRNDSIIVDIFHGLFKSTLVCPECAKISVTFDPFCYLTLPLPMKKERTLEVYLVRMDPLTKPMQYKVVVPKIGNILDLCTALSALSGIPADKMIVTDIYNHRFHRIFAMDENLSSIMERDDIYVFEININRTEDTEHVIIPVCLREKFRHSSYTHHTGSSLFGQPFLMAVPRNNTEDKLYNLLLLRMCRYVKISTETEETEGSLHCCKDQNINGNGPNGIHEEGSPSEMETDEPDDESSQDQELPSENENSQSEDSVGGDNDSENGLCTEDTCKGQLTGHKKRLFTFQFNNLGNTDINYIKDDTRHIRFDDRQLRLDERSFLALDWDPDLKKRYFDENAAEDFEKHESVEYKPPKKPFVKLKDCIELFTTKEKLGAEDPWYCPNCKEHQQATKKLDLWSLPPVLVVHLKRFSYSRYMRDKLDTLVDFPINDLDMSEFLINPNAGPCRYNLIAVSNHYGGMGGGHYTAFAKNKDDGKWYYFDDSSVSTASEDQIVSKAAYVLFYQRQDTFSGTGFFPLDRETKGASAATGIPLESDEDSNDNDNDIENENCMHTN
Method in brief: as §1

USP16 = USP16 (UniProt Q9Y5T5)
Method in brief: as §1

Measured: log2 ratio of Biotin-Ahx-Ub-VS probe labelling

Chain of USP16 (Q9Y5T5 whole entry, looked up): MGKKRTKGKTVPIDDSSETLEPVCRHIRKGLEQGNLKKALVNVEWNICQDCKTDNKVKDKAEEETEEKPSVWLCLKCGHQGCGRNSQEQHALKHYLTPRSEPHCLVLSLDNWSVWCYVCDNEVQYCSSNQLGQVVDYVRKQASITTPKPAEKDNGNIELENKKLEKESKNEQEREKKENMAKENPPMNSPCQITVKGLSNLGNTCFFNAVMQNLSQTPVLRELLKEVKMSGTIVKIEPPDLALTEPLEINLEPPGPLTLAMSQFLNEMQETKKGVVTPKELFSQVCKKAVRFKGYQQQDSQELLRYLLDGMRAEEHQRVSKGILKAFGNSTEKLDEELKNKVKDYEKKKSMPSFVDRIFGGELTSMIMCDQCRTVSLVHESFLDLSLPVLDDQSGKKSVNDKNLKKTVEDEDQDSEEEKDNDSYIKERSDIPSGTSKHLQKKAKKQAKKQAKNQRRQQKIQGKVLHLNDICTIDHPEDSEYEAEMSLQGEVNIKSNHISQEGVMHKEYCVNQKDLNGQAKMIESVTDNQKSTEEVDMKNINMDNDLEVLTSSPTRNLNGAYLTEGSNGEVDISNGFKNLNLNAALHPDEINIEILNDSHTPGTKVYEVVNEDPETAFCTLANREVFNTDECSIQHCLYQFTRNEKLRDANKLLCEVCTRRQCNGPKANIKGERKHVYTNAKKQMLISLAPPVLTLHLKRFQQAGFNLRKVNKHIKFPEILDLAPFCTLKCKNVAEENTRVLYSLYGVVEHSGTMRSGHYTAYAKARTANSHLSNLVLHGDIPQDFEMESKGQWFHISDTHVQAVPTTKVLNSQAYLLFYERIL
Chain of USP10 (Q14694 whole entry): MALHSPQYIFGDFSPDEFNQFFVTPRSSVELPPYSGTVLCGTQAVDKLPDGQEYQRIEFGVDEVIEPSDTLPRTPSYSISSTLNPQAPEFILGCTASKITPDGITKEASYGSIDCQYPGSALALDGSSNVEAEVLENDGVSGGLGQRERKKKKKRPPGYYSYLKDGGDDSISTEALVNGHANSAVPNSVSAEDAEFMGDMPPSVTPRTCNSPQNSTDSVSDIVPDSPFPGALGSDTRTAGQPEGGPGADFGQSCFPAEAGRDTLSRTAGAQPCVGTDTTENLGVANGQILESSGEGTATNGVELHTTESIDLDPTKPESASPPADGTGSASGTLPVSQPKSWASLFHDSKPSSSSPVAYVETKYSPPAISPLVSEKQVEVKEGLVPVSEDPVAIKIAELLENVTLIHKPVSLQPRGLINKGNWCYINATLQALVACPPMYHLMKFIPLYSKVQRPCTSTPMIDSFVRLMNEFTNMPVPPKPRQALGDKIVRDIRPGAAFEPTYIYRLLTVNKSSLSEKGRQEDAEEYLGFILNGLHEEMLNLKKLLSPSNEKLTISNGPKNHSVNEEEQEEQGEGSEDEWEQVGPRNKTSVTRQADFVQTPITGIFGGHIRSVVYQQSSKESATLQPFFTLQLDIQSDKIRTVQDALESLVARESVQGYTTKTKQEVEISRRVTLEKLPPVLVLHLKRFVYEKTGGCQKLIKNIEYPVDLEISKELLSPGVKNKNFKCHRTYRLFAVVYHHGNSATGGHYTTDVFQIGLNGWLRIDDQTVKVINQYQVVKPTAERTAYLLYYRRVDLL
Chain of UCHL1 (P09936 whole entry, looked up): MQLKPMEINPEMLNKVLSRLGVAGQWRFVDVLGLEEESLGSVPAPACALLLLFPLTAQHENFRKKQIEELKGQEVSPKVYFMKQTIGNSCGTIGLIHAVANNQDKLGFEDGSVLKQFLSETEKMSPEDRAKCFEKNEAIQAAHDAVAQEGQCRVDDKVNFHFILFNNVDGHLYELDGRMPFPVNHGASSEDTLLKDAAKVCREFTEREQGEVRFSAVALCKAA

CC(NC(=O)CCl)c1noc(Cc2ccccc2)n1 (stereo not given)
active: UCHL1 -1.97
inactive: OTUD6B -0.409 | OTUD7B -0.724 | PRPF8 0.0633 | PSMD7 -0.49 | UCHL3 -0.00714 | UCHL5 -0.344 | USP10 0.046 | USP15 -0.331 | USP16 -0.296
